Results reported in PubChem BioAssay (NCI).
“And” between values parts separate entries of the source, which are not always exact repeats. Equal values may be shown once. About 83,000 compounds went through this panel and 20% of them were active in at least one assay; those are over-represented in the sample as a whole.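 How to read the values: 0–100, growth inhibition (40 = 60% inhibited); 0, no net growth; -100 to 0, cell death (-40 = 40% of starting cells died; -100 = all dead).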 The source made the active and inactive calls. The calls were made as follows: active = growth percent below 10; inactive = the rest.

Legend:
Experiment in all cases: NCI-60 one-dose screen, 48 h (100 = growth as untreated, 0 = no growth, -100 = all killed)
Settings in all cases: 10 µM unless noted
T-47D breast = tested on: T-47D breast
BT-549 breast = tested on: BT-549 breast
MDA-MB-435 melanoma = tested on: MDA-MB-435 melanoma
SW-620 colon = tested on: SW-620 colon
MCF7 breast = tested on: MCF7 breast
HCT-116 colon = tested on: HCT-116 colon
HCC-2998 colon = tested on: HCC-2998 colon
KM12 colon = tested on: KM12 colon

SMILES | growth (T-47D breast) | growth (BT-549 breast) | growth (MDA-MB-435 melanoma) | growth (SW-620 colon) | growth (MCF7 breast) | growth (HCT-116 colon) | growth (HCC-2998 colon) | growth (KM12 colon)
COc1ccc(C(=O)N/N=C/c2ccc(O)cc2O)cc1Nc1ccnc(C(F)(F)F)c1 | 21.6% (inactive) | 55.6% (inactive) | 32.7% (inactive) | 35.8% (inactive) | 21.9% (inactive) | 15.6% (inactive) | 40.9% (inactive) | 69.4% (inactive)
O=C1C=CC(=O)N1c1ccc2ccccc2c1 | 88.7% (inactive) and 88.6% (inactive) | 114% (inactive) and 103% (inactive) | 120% (inactive) and 95.4% (inactive) | 19.4% (inactive) and -15.2% (active) | 95.4% (inactive) and 106% (inactive) | 44.9% (inactive) and 54.9% (inactive) | 100% (inactive) and 106% (inactive) | 103% (inactive) and 104% (inactive)
CCN1C(=O)N(c2ccccc2)C2NC(=S)N(/N=C/C=C/c3ccccc3)C21 (centres undefined) | 38.2% (inactive) | -8.95% (active) | -35.1% (active) | 26.5% (inactive) | 3.24% (active) | 2.69% (active) | 17.6% (inactive) | 21% (inactive)
O=C(Nc1ccc(Cl)c(Cl)c1)Nc1ccc(Cl)c(Cl)c1 | -51.5% (active) and 12.6% (inactive) | -83.3% (active) and 37.7% (inactive) | -80.9% (active) and 13.6% (inactive) | -60.5% (active) and 19.3% (inactive) | -75.9% (active) and 13.6% (inactive) | -89.9% (active) and 4.25% (active) | -95.9% (active) and 22.8% (inactive) | -96.3% (active) and 14% (inactive)
Cc1ccc(-c2nc(SCC(=O)c3ccc(C#N)cc3)[nH]c(=O)c2C#N)cc1 | 100% (inactive) | 101% (inactive) | 106% (inactive) | 112% (inactive) | 96.5% (inactive) | 88.9% (inactive) | 107% (inactive) | 93.6% (inactive)
Cc1ccc(S(=O)(=O)Nc2cc(Sc3ccccc3)c(O)c3ccccc23)cc1 | -1.22% (active) | 97.1% (inactive) | -95.4% (active) | 108% (inactive) | 64.1% (inactive) | 58.9% (inactive) | 106% (inactive) | 86.4% (inactive)
Cc1nc(Nc2ncc(C(=O)Nc3c(C)cccc3Cl)s2)cc(N2CCN(CCO)CC2)n1 | 40.8% (inactive) and -2.8% (active) | 55.3% (inactive) and 32.2% (inactive) | 62.6% (inactive) and 27.1% (inactive) | 103% (inactive) and 52.6% (inactive) | 66.1% (inactive) and 54.4% (inactive) | 40.7% (inactive) and 2.99% (active) | 110% (inactive) and 81% (inactive) | 81.3% (inactive) and 28.1% (inactive)
N=C1/C(=C2\NC3C=CC=CC3S2)C(c2ccc(Cl)cc2)C2C(=O)N(c3ccccc3)C(=S)N12 (centres undefined) | 102% (inactive) | 95.4% (inactive) | 108% (inactive) | 104% (inactive) | 94.1% (inactive) | 101% (inactive) | 99.1% (inactive) | 108% (inactive)
CCN(CC)CCOc1ccccc1C | 98.3% (inactive) | 102% (inactive) | 106% (inactive) | 107% (inactive) | 100% (inactive) | 98.3% (inactive) | 107% (inactive) | 107% (inactive)
O=C(/C=C/c1ccccc1)c1cccs1 | 97.3% (inactive) and 104% (inactive) | 104% (inactive) and 107% (inactive) | 88.9% (inactive) and 85.1% (inactive) | 84.6% (inactive) and 98.3% (inactive) | 29.1% (inactive) and 21.7% (inactive) | 74% (inactive) and 57.3% (inactive) | 97.3% (inactive) and 130% (inactive) | 69.6% (inactive) and 70% (inactive)
CCCCCCCCCCCCCCCC[N+](C)(C)CCN(Cc1ccc(OC)cc1)c1ncccn1 | -5.46% (active) and 42.2% (inactive) | -75% (active) and 61.8% (inactive) | -96.8% (active) | -86% (active) and 76.9% (inactive) | 20.1% (inactive) and 47.6% (inactive) | -85.6% (active) and -62.4% (active) | -76% (active) and 50.2% (inactive) | -100% (active) and 33.6% (inactive)
C=CCN1C=CC(=O)[C@H](O[Si](C)(C)C(C)(C)C)[C@@H]1/C=C/c1ccccc1 | -80.7% [100 µM] (active) | -62.4% [100 µM] (active) | -48.2% [100 µM] (active) | -58.9% [100 µM] (active) | -75.1% [100 µM] (active) | -77.5% [100 µM] (active) | -87.3% [100 µM] (active) | -71.8% [100 µM] (active)
O=C1OCC2=C1C(c1cccc([N+](=O)[O-])c1)c1cc3c(cc1N2CCO)CCC3 (centres undefined) | 65.9% (inactive) | 31.5% (inactive) | -34.9% (active) | 22.2% (inactive) | 20% (inactive) | 7.18% (active) | 6.84% (active) | 15.7% (inactive)
